The structures appear in SMILES notation. This is part of a sample that, as a whole, favours compounds with a hit. Of some 83,000 tested, about 20% had one in any assay.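 Values shown are percent growth following 48 h exposure of cells in 96-well plates to a single concentration of compound; below 10 was considered active.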 A number with no mark means an inactive call. The source made the active and inactive calls.

Among the test systems are NCI-H23 lung; NCI-H226 lung; NCI-H322M lung; HOP-62 NSCLC; NCI-H460 lung; HOP-92 NSCLC; NCI-H522 lung; A549/ATCC NSCLC; 786-0 renal; COLO 205 colon.
Holding throughout (experiment): NCI-60 one-dose screen, 48 h (100 = growth as untreated, 0 = no growth, -100 = all killed)
Common to all, as to settings: 10 µM unless noted

With `CC1CCN(C(=O)CCCl)c2ccccc21` (stereo not given), the growth in the test with NCI-H23 lung was 90.6%; in the test on NCI-H226 lung, 105%; in the test with NCI-H322M lung, 107%; in the test with HOP-62 NSCLC it was 112%; with NCI-H460 lung, 101%; in the test with HOP-92 NSCLC, 115%. Moreover, the growth with NCI-H522 lung was 84.9%; in the test on A549/ATCC NSCLC, 96.6%; in the test with 786-0 renal, 110%; in the test with COLO 205 colon, 111%.

As to `O=C(Cc1ccc(NC(=O)c2cccc(Cl)c2)cc1)NCc1ccccc1`, the growth with NCI-H23 lung is 73.2%; in the test with NCI-H226 lung, 87%; in the test on NCI-H322M lung it was 73.9%; in the test with HOP-62 NSCLC, 46.6%; in the test with NCI-H460 lung, 28.8%; in the test on HOP-92 NSCLC, 72.2%. The growth in the test with NCI-H522 lung was 55.1%; in the test with A549/ATCC NSCLC, 43.9%; in the test on 786-0 renal it was 53.6%; in the test on COLO 205 colon, 39.3%.

For `CN1CCN(c2ccc3nc4c(nc3c2C(F)(F)F)C(=O)c2ncccc2C4=O)CC1`, the growth in the test on NCI-H23 lung is -39.7% (active); in the test on NCI-H226 lung it was -78.9% (active); in the test with NCI-H322M lung it was 36.6%; in the test on HOP-62 NSCLC, -63.3% (active); with NCI-H460 lung, -56.6% (active); in the test with HOP-92 NSCLC, 27.5%. For the same compound, the growth is -67.5% (active) with NCI-H522 lung, -36.2% (active) in the test on A549/ATCC NSCLC, 36.7% in the test with 786-0 renal and -95% (active) with COLO 205 colon.

For `CC1=C(C(=O)Nc2nc(-c3ccc(Cl)cc3)cs2)[C@H](c2ccc(O)cc2)NC(=O)N1`, the growth in the test with NCI-H23 lung was 101%; with NCI-H226 lung, 87.8%; with NCI-H322M lung, 88.3%; in the test on HOP-62 NSCLC it was 99.1%; with NCI-H460 lung it was 104%; in the test on HOP-92 NSCLC it was 100%. The growth in the test on NCI-H522 lung was 90.5%; in the test with A549/ATCC NSCLC it was 95.1%; in the test on 786-0 renal it was 97.8%; in the test on COLO 205 colon, 110%.

Turning to `NC(=O)c1c(NC(=O)c2cccs2)sc2c1CCC(=O)C2`, the growth with NCI-H23 lung is 20.4%; in the test with NCI-H226 lung, 82.9%; in the test with NCI-H322M lung, 77.2%; with HOP-62 NSCLC it was 84.6%; in the test with NCI-H460 lung, 87.5%; in the test on HOP-92 NSCLC it was 36.7%. In addition, the growth was -0.894% (active) in the test on NCI-H522 lung, 84.8% with A549/ATCC NSCLC, 76% in the test with 786-0 renal and 34.2% with COLO 205 colon.

Regarding `CCOC(=O)C(=Cc1ccc(-c2ccccc2)cc1)C(=O)OCC`, the growth with NCI-H23 lung is 38.6%; with NCI-H226 lung it was 46.5%; with NCI-H322M lung, 78.4%; in the test on HOP-62 NSCLC, 73.7%; in the test on NCI-H460 lung, 78%; in the test with HOP-92 NSCLC, 63.2%. In addition, the growth in the test with NCI-H522 lung was 26%; in the test with A549/ATCC NSCLC it was 49.6%; in the test with 786-0 renal, 43.1%; in the test with COLO 205 colon, 55.6%.

On to `Cc1ccc(/C=C/C(=O)c2cccc(OCCCOc3cccc(C(=O)/C=C/c4ccc(C)cc4)c3)c2)cc1`, for which the growth is 69.5% in the test on NCI-H23 lung; 77.5% with NCI-H226 lung; 85.1% in the test with NCI-H322M lung; 102% in the test with HOP-62 NSCLC; 75.9% in the test on NCI-H460 lung; 92.5% in the test on HOP-92 NSCLC. For the same compound, the growth was 76.2% in the test with NCI-H522 lung, 81.2% with A549/ATCC NSCLC, 57.9% in the test with 786-0 renal and 90.9% with COLO 205 colon.

Consider `COc1cc(/C=N/Nc2ccc(Br)cc2)cc(OC)c1OC`, for which the growth in the test with NCI-H23 lung was 75.8%; in the test on NCI-H226 lung, 80.1%; in the test with NCI-H322M lung, 66.3%; in the test with HOP-62 NSCLC it was 93.1%; in the test on NCI-H460 lung, 31.1%; with HOP-92 NSCLC it was 98.2%. Further, the growth in the test on NCI-H522 lung is 39.8%; in the test with A549/ATCC NSCLC, 54.9%; with 786-0 renal, 77.8%; in the test on COLO 205 colon, 86.9%.

Consider `CC1(C)C(N)=Nc2cc(OCCCN3Cc4ccccc4C3)c(OCC3CC3)cc21`, for which the growth in the test on NCI-H23 lung was 93.5%; with NCI-H226 lung, 82.9%; in the test on NCI-H322M lung, 82.3%; in the test with HOP-62 NSCLC, 93.2%; in the test with NCI-H460 lung, 79.8%; in the test with HOP-92 NSCLC, 63.7%. The growth with NCI-H522 lung was 59.6%; in the test on A549/ATCC NSCLC it was 77.2%; in the test on 786-0 renal, 64%; in the test on COLO 205 colon it was -57.2% (active).

In the case of `C[C@]1(O)CC(=O)[C@]2(O)C3=C(C=C[C@]2(O)C1)C(=O)c1c(O)cccc1C3=O`, the growth with NCI-H23 lung is -6.78% (active); in the test on NCI-H226 lung it was 89.3%; in the test with NCI-H322M lung, 86.1%; with HOP-62 NSCLC, 49%; with NCI-H460 lung, 74.9%; with HOP-92 NSCLC, -12.2% (active). For the same compound, the growth in the test on NCI-H522 lung was -59.5% (active); in the test on A549/ATCC NSCLC, 103%; with 786-0 renal it was 9.83% (active); in the test on COLO 205 colon, -81.3% (active).

In the case of `C[C@H](C(=O)N(CCc1ccc(Cl)c(Cl)c1)Cc1cncs1)[C@@H]1CC[C@H](C[C@H](C)n2cc(CN3CCC(c4ccc(Cl)cc4)CC3)nn2)O1`, the growth is 98.2% in the test with NCI-H23 lung; 85% with NCI-H226 lung; 92.7% with NCI-H322M lung; 101% in the test with HOP-62 NSCLC; 103% in the test on NCI-H460 lung; 106% in the test with HOP-92 NSCLC. Besides, the growth in the test with NCI-H522 lung is 86.7%; in the test with A549/ATCC NSCLC, 96.3%; with 786-0 renal, 93.2%; with COLO 205 colon it was 97.6%.

Consider `Cn1ccc(=O)nc1`, for which the growth was 88.7% with NCI-H23 lung; 104% in the test with NCI-H226 lung; 82.9% in the test with NCI-H322M lung; 102% in the test on HOP-62 NSCLC; 38.7% in the test with NCI-H460 lung; 104% in the test with HOP-92 NSCLC. The growth with NCI-H522 lung was 49%; in the test on A549/ATCC NSCLC it was 83.2%; in the test on 786-0 renal, 109%; in the test with COLO 205 colon, 102%.

On to `CN(C)CCN1C(=O)c2cccc3c(/C=C/CN4C(=O)c5cccc6cccc(c56)C4=O)ccc(c23)C1=O`, for which the growth with NCI-H23 lung was 93.8%; in the test with NCI-H226 lung, 98.7%; in the test on NCI-H322M lung it was 84.3%; with HOP-62 NSCLC it was 88.9%; with NCI-H460 lung, 93.7%; in the test with HOP-92 NSCLC it was 94.2%. Further, the growth was 101% with NCI-H522 lung, 85.3% in the test with A549/ATCC NSCLC, -84.5% (active) with 786-0 renal and 82.1% in the test with COLO 205 colon.

The values are drawn from PubChem BioAssay (NCI).
